# Assay results reported in PubChem BioAssay.
# “And” between values parts separate entries of the source, which are not always exact repeats. Equal entries are not always repeated. The source made the active and inactive calls.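 The calls were made as follows, unless noted: active = compounds whose cell count with miR-34 switched on is under 0.7 times the count with it off; inactive = the rest.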
# Key:
# [1] = viability loss with induced miR-34 in A549 – imaging, A549 dox-inducible miR-34, nuclei and caspase counts, primary screen (AID 1347080); details: A549 miR-34 inducible, Hoechst nuclei count, 48 h
# [2] = MELAS cybrid and Rieske KO viability enhancers – cell-based, MELAS cybrids, Rieske KO mouse fibroblasts, CellTiter-Glo, primary screen (AID 1508586;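 active = mean z-score across replicates of 1.96 or higher in either the MELAS or the Rieske mutant cell line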;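 also: z relative to plate mean and SD of compound and empty wells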); details: low glucose
# [3] = galactose survival enhancers in mitochondrial complex I cybrids – cell-based, galactose medium, ATP luminescence, primary screen (AID 1645843;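 active = z-score of at least 1.8 in each of two replicates, scored against plate mean and spread of sample wells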;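 also: positive z means more ATP and so rescue of galactose-driven cybrid death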); details: complex I mutant cybrid cells, 72 h, stronger effect = higher value
# [4] = P. berghei load reduction in hepatocytes – cell-based, HepG2, luciferase luminescence, HepG2 viability, primary screen (AID 624349; in the data active = parasite load remaining mostly below about 12%, no sharp cut-off; inactive = mostly above about 10%;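 also: 100% = mean of DMSO negative control wells on the same plate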); details: P. berghei liver stage in HepG2, luciferase luminescence, concentration not given here; parasite load remaining: stronger effect = lower value; viability: measured here: HepG2 viability without parasites
# [5] = stronger effect = lower value, cell number ratio, induced over uninduced
# [6] = measured here: relative caspase fold change +Dox/-Dox
# [7] = measured here: total cells with miR-34 induction, stronger effect = lower value
# [8] = measured here: total cells without miR-34 induction
# [9] = MELAS cybrid survival, CellTiter-Glo 48 h, stronger effect = higher value
# [10] = Rieske KO mouse fibroblast survival, CellTiter-Glo 72 h
Structure (SMILES),"fold change [1, 5]","fold change [1, 6]","cell count [1, 7]","cell count [1, 8]","z-score [2, 9]","z-score [2, 10]",z-score [3],parasite load remaining [4],viability [4],fold change ([1]; stronger effect = lower value)
C=CC(C)(C)c1cc2cc3c(cc2oc1=O)OC(C(C)(C)O)C3 (stereo not given),0.846 (inactive),0.587,5210,6170,-1.27 (inactive),0.752,-2.66 (inactive),–,–,–
CC1CCCC=C[C@@H]2CC(O)C[C@H]2C(O)C=CC(=O)O1 (stereo not given in full),1.09 (inactive),1.21,2230,2050,4.01 (active),-2.64,–,–,–,–
C=CCN1CC[C@]23c4c5ccc(O)c4O[C@H]2/C(=N/N=C2\CC[C@@]4(O)[C@H]6Cc7ccc(O)c8c7[C@@]4(CCN6CC=C)[C@H]2O8)CC[C@@]3(O)[C@H]1C5,–,1.27,7760,9820,-0.547 (inactive),-0.931,-1.6 (inactive),8.58% (inactive),59%,0.791 (inactive)
C=C[C@H]1CN2CCC1C[C@H]2C(O)c1ccnc2ccccc12 (stereo not given in full),0.935 (inactive),0.691,8540,9140,-0.21 (inactive),0.792,–,–,–,–
COc1cccc2ncn(Cc3cn4ccccc4n3)c(=O)c12,0.944 (inactive),1.17,9180,9730,-0.241 (inactive),-0.636,-0.6 (inactive),–,–,–
C=CC[C@@]1(O)CC[C@H]2[C@@H]3CCC4=CC(=O)CCC4=C3C=C[C@@]21C,0.88 (inactive),0.451,7350,8350,-0.295 (inactive),-0.164,–,–,–,–
C[C@H]1CN(C2CCC(C#N)(c3ccc(F)cc3)CC2)CC[C@@]1(C(=O)O)c1ccccc1 (stereo not given in full),–,1.09,9640,11200,0.032 (inactive),0.209,0.74 (inactive),36.7% (inactive),68%,0.857 (inactive)
CN1C2CCC1CC(=O)C2,0.86 (inactive),0.54,8780,10200,0.543 (inactive),-0.508,0.545 (inactive),–,–,–
C=CCN1CC[C@]23c4c5ccc(O)c4O[C@H]2C(=O)CC[C@@]3(O)C1C5,–,1.73,7860,8350,0.0762 (inactive),-0.34,–,–,–,0.942 (inactive)
O=[N+]([O-])C=Cc1ccc2c(c1)OCO2,0.859 (inactive),0.554,5450,6350,0.246 (inactive),-0.259,–,–,–,–
C[C@]12CCC(O)CC1=CC[C@@H]1[C@H]2CC[C@]2(C)C(=O)CC[C@@H]12 (stereo not given in full),–,0.858,8270,9530,-0.412 (inactive),0.289,–,–,–,0.867 (inactive)
Fc1cc(F)c2c(c1)[C@H]1C=CC[C@@H]1C(c1cccnc1)N2 (stereo not given in full),0.966 (inactive),0.287,1650,1710,1.16 (inactive),0.671,–,–,–,–
Cc1cc(C(=O)CN2CCCC2)c(C)n1-c1ccc(F)cc1,–,0.246,8040,8840,-0.384 (inactive),0.483,–,–,–,0.909 (inactive)
CCC1C(=O)OCC1Cc1cncn1C (stereo not given),0.926 (inactive) and 0.807 (inactive) and 0.899 (inactive),1.4 and 2.3 and 1.43,9120 and 8440 and 10400,9850 and 10500 and 11500,-0.194 (inactive) and -0.728 (inactive),-0.153 and 0.0525,1.16 (inactive) and 0.695 (inactive),38.7% (inactive),114%,–
Cc1nc(-c2ccccn2)nc(NCCc2ccccc2)c1Cl,–,0.693,3090,3170,-0.0148,3.58,-2.29 (inactive),–,–,0.975 (inactive)
N#Cc1cnn(-c2ccc(Cl)cc2)c1N,–,1.03,8030,9420,-0.167 (inactive),-0.085,0.29 (inactive),–,–,0.852 (inactive)
CN(C)C1C(=O)C(C(N)=O)=C(O)[C@@]2(O)C(=O)C3=C(O)c4c(O)cccc4[C@@](C)(O)[C@H]3C(O)[C@@H]12 (stereo not given in full),0.897 (inactive),0.837,7930,8840,-0.21 (inactive),0.479,–,–,–,–
Oc1ccc2c3c1O[C@H]1c4oc5ccccc5c4C[C@@]4(O)[C@@H](C2)N(CC2CC2)CC[C@]314,–,0.462,9980,10900,-0.602 (inactive),0.281,-0.095 (inactive),33.1% (inactive),94%,0.915 (inactive)
